Measurements published in PubChem BioAssay (NCI).
Compounds without any hit were thinned out: in the full panel of roughly 79,000, 15% have a hit. Calls of active or inactive are those of the source. No stated cut-off is given here; in the data, active means growth inhibition above about 70%; inactive means the rest.

Tests used:
[1] = NCI Yeast Anticancer Drug Screen. Data for the rad52 strain (AID 147);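 further: 0% = growth of vehicle-treated control cultures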; conditions: S. cerevisiae rad52 mutant growth inhibition, stronger effect = higher value
In short: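 Inhibition of yeast growth, referenced to vehicle controls, was the measured output for a strain with defective DNA damage repair.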

[2] = NCI Yeast Anticancer Drug Screen. Data for the wt1 strain (AID 149);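 further: 0% = growth of vehicle-treated wt1 cultures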; conditions: S. cerevisiae wt1 strain (SPY 50644) growth inhibition, stronger effect = higher value
In short: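 wt1 yeast, compound-treated; % growth inhibition vs vehicle control.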

[3] = NCI Yeast Anticancer Drug Screen. Data for the rad50EPP+ strain (AID 151);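 further: 0% = growth of vehicle-treated control cultures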; conditions: S. cerevisiae rad50 mutant strain, stronger effect = higher value
In short: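 Genetically defined yeast (rad50EPP+, DNA damage repair alteration) is grown with compound, and inhibition of growth is expressed relative to vehicle-treated controls.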

[4] = NCI Yeast Anticancer Drug Screen. Data for the mgt1 strain (AID 153); conditions: S. cerevisiae mgt1 mutant growth inhibition, stronger effect = higher value
In short: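 In the mgt1 strain, test compounds were added and growth inhibition was determined relative to vehicle-treated controls.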

[5] = NCI Yeast Anticancer Drug Screen. Data for the rad50 strain (AID 155);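 further: 0% = growth of vehicle-only cultures of the same strain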; conditions: S. cerevisiae rad50 strain growth inhibition, stronger effect = higher value
In short: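 Genetically altered yeast (DNA repair pathway); compound treatment; growth inhibition vs vehicle ctrl.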

[6] = NCI Yeast Anticancer Drug Screen. Data for the mec2-1 strain (AID 157); conditions: S. cerevisiae mec2-1 strain, stronger effect = higher value
In short: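 Each compound was tested on mec2-1 yeast, a strain altered in DNA damage repair or cell cycle control. Growth inhibition is reported relative to vehicle.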

[7] = NCI Yeast Anticancer Drug Screen. Data for the rad14 strain (AID 159);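 further: 0% = growth of vehicle-treated control cultures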; conditions: S. cerevisiae rad14 strain growth inhibition, stronger effect = higher value
In short: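 Test compounds were applied to a repair-deficient yeast strain. Its growth was then compared with that of cultures given vehicle alone, and inhibition was expressed relative to those controls.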

[8] = NCI Yeast Anticancer Drug Screen. Data for the sgs1 mgt1 strain (AID 161);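 further: 0% = growth of cultures given vehicle only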; conditions: S. cerevisiae sgs1 mgt1 strain, stronger effect = higher value
In short: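 Inhibition of yeast growth, normalised to vehicle-treated controls, is reported for a strain bearing genetic alterations in DNA damage repair.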

[9] = NCI Yeast Anticancer Drug Screen. Data for the CLN2oe strain (AID 163);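 further: 0% = growth of vehicle-only control cultures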; conditions: S. cerevisiae CLN2oe strain, stronger effect = higher value
In short: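 First, the altered yeast strain was treated with each compound; second, its growth was measured; finally, inhibition was derived by comparison with vehicle controls.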

[10] = NCI Yeast Anticancer Drug Screen. Data for the cln2 rad14 strain (AID 165);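 further: 0% = growth equal to vehicle treated cultures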; conditions: S. cerevisiae cln2 rad14 strain, stronger effect = higher value
In short: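 Test compounds were added to cln2 rad14 yeast cultures; inhibition of growth was then determined by comparison with vehicle treatment.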

[11] = NCI Yeast Anticancer Drug Screen. Data for the bub3 strain (AID 167); conditions: S. cerevisiae bub3 mutant strain, stronger effect = higher value
In short: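 Yeast carrying a defined mutation is treated with each compound, and growth is compared with that of vehicle-exposed cells to give inhibition.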

[12] = NCI Yeast Anticancer Drug Screen. Data for the wt2 strain (AID 169);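 further: 0% = growth of vehicle-treated yeast cultures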; conditions: S. cerevisiae wt2 strain growth inhibition, stronger effect = higher value
In short: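 The panel's yeast strains carry defined changes in DNA repair or cell cycle genes. Each strain is grown with compound, and growth loss is scored relative to vehicle.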

[13] = NCI Yeast Anticancer Drug Screen. Data for the mlh1 strain (AID 171);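 further: 0% = growth of vehicle-treated control cultures of the same strain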; conditions: S. cerevisiae mlh1 strain growth inhibition, stronger effect = higher value
In short: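 Inhibition values reflect reduced yeast growth in the presence of compound, referenced to vehicle controls, using a strain chosen for its alteration in DNA repair or cell cycle control.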

[14] = NCI Yeast Anticancer Drug Screen. Data for the rad18 strain (AID 177); conditions: S. cerevisiae rad18 mutant growth inhibition, stronger effect = higher value
In short: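 Steps: expose repair-mutant yeast to compound; measure growth; express as inhibition relative to vehicle control.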

[15] = at 5.0 µM (retest, dose inferred, filed as 0.5)
[16] = at 50.0 µM (retest, dose inferred, filed as 5.0)

Measured: growth inhibition

O=C1C=CC(=O)N1c1ccc(N2C(=O)C=CC2=O)cc1
inactive: [1]; at 1.2 µM 43% | [2]; at 1.2 µM 33% | [3]; at 1.2 µM 3% | [3]; at 3.7 µM 49% | [4]; at 1.2 µM 60% | [5]; at 1.2 µM 32% | [5]; [15] 44% | [6]; at 1.2 µM 46% | [6]; [15] 39% | [7]; at 1.2 µM 17% | [8]; [15] -16% | [9]; at 1.2 µM 35% | [9]; at 3.7 µM 59% | [10]; [15] 47% | [11]; at 1.2 µM 48% | [11]; [15] 19% | [12]; at 1.2 µM 9% | [13]; at 1.2 µM 49% | [14]; at 1.2 µM 46%
active: [1]; at 3.7 µM 93% | [1]; at 11.0 µM 100% | [1]; at 33.0 µM 100% | [1]; at 100.0 µM 99% | [2]; at 3.7 µM 95% | [2]; at 11.0 µM 100% | [2]; at 33.0 µM 100% | [2]; at 100.0 µM 98% | [3]; at 11.0 µM 85% | [3]; at 33.0 µM 99% | [3]; at 100.0 µM 99% | [4]; at 3.7 µM 102% | [4]; at 11.0 µM 100% | [4]; at 33.0 µM 100% | [4]; at 100.0 µM 98% | [5]; at 3.7 µM 97% | [5]; at 11.0 µM 100% | [5]; at 33.0 µM 100% | [5]; [16] 73% | [5]; at 50.0 µM 92.2% | [5]; at 100.0 µM 99% | [6]; at 3.7 µM 101% | [6]; at 11.0 µM 100% | [6]; at 33.0 µM 100% | [6]; [16] 82% | [6]; at 50.0 µM 94.4% | [6]; at 100.0 µM 99% | [7]; at 3.7 µM 101% | [7]; at 11.0 µM 100% | [7]; at 33.0 µM 100% | [7]; at 100.0 µM 99% | [8]; [16] 100% | [8]; at 50.0 µM 93.5% | [9]; at 11.0 µM 99% | [9]; at 33.0 µM 99% | [9]; at 100.0 µM 99% | [10]; [16] 100% | [10]; at 50.0 µM 92.3% | [11]; at 3.7 µM 96% | [11]; at 11.0 µM 100% | [11]; at 33.0 µM 100% | [11]; [16] 99% | [11]; at 50.0 µM 92.8% | [11]; at 100.0 µM 99% | [12]; at 3.7 µM 91% | [12]; at 11.0 µM 99% | [12]; at 33.0 µM 100% | [12]; at 100.0 µM 98% | [13]; at 3.7 µM 99% | [13]; at 11.0 µM 100% | [13]; at 33.0 µM 100% | [13]; at 100.0 µM 99% | [14]; at 3.7 µM 90% | [14]; at 11.0 µM 100% | [14]; at 33.0 µM 100% | [14]; at 100.0 µM 99%
